A short description of assay [1]: antimalarial activity against Dd2 strain (AID 2302;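 active = growth inhibition above 50% at the single 2 µM test dose, taken to imply half-maximal potency below 2 µM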;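 also: 0% = DMSO untreated growth and 100% = chloroquine plus artemisinin killed control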). As to conditions: P. falciparum Dd2 in RBCs, LDH growth readout, 72 h; at 2 µM; stronger effect = higher value.
Assay [2] is described as follows: human hepatoma cell viability loss – ATP luminescence, cytotoxicity control for P. falciparum antimalarial project, primary screen (AID 2303;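 active = inhibition above 50%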;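 also: 0% = DMSO wells and 100% = digitonin-killed cells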). The settings on record: HepG2 viability, 24-48 h, at 10 µM, stronger effect = higher value.
The target in assay [3] is L-lactate dehydrogenase (Plasmodium falciparum (isolate CDC / Honduras)) (UniProt Q27743). In words: PfLDH activity inhibition – cell lysate, 3D7 strain, counter-screen for P. falciparum growth inhibition project (AID 2304).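 Also: 0% = vehicle and 100% = reference inhibitor.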 The settings on record: P. falciparum 3D7 crude extract, LDH APAD/NBT absorbance; at 2 µM; stronger effect = higher value. (In general: Counterscreens check selectivity or assay interference.)

The nature of assay [4]: inhibition of 3D7 malaria parasite growth – strain 3D7 (AID 2306).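 Also: 0% = DMSO wells and 100% = chloroquine plus artemisinin control wells.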 The settings on record: P. falciparum 3D7 erythrocytic growth, LDH absorbance, 72 h; at 2 µM; stronger effect = higher value.
For assay [5], the target named is Plasmodium falciparum protein kinase 6 (PK6, PF3D7_1337100) (UniProt Q8IDW1). In words: PfPK6 kinase inhibitors, biochemical, TCAMS library (AID 1159586). The settings on record: recombinant PfPK6, Kinase-Glo ATP depletion luminescence. (In general: In Kinase-Glo more light means more ATP remaining.)
The target in assay [6] is Protein kinase 7 (PK7), Plasmodium falciparum 3D7 (PF3D7_0213400) (UniProt Q7YTF7). In words: inhibition of Plasmodium PK7 catalytic activity – biochemical, TCAMS antimalarial set, Kinase-Glo luminescence (AID 1159587). The settings on record: recombinant PfPK7, Kinase-Glo ATP depletion luminescence.
Assay [7] deals with Calcium-dependent protein kinase 4 (Plasmodium falciparum (isolate 3D7)) (UniProt Q8IBS5). In words: PfCDPK4 kinase inhibitors, biochemical, TCAMS library (AID 1159588; cut-off not given, nearly all actives have IC50 up to about 0.91 µM). As to conditions: recombinant PfCDPK4, Kinase-Glo ATP depletion luminescence.
Assay [8] is described as follows: viability loss in pontine glioma line – cell-based, SU-DIPG-XVII, MIPE5.0, CellTiter-Glo, qHTS, dose response (AID 1347060; cut-off not given, nearly all actives have AC50 up to about 26 µM;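 also: cells exposed to compound for 48 hours before viability readout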). The settings on record: CellTiter-Glo ATP luminescence. For orientation: ATP-based viability assays read luminescence as a measure of living cells.
Assay [9] in a line: viability loss in pontine glioma line – cell-based, JHH-DIPG-1, MIPE4.0, CellTiter-Glo, qHTS, dose response (AID 1347062; cut-off not given, nearly all actives have AC50 up to about 27 µM;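 also: cells exposed to compound for two days before readout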). As to conditions: JHH-DIPG-1 viability, CellTiter-Glo ATP luminescence.
A short description of assay [10]: viability loss in pontine glioma line – cell-based, SU-DIPG-IV, MIPE4.0, CellTiter-Glo, qHTS, dose response (AID 1347063; cut-off not given, nearly all actives have AC50 up to about 30 µM;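 also: compound exposure lasted 48 hours before the viability readout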). The settings on record: CellTiter-Glo ATP luminescence.
Assay [11] in a line: viability loss in pontine glioma line – cell-based, SU-DIPG-XXV, MIPE5.0, CellTiter-Glo, qHTS, dose response (AID 1347065; cut-off not given, nearly all actives have AC50 up to about 26 µM;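 also: cells exposed to compound for 48 hours before ATP readout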). As to conditions: CellTiter-Glo ATP luminescence.
The nature of assay [12]: growth inhibition of DIPG cells – cell-based, MIPE4.0 library, CellTiter-Glo luminescence, qHTS (AID 1347066; cut-off not given, nearly all actives have AC50 up to about 30 µM;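 also: cells exposed to compound for 48 hours before readout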). The settings on record: SU-DIPG-VI viability, CellTiter-Glo ATP luminescence.
Assay [13] in a line: JHH-DIPG-1 glioma cell viability, MIPE5.0 library, CellTiter-Glo luminescence, qHTS (AID 1347067; cut-off not given, nearly all actives have AC50 up to about 26 µM;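 also: cells exposed to compound for 48 hours before readout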). The settings on record: JHH-DIPG-1 glioma viability, CellTiter-Glo ATP luminescence.
Assay [14] in a line: growth inhibition of DIPG cells – cell-based, MIPE5.0 library, qHTS (AID 1347068; cut-off not given, nearly all actives have IC50 up to about 30 µM;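 also: cells exposed to compound for 48 hours before viability readout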). The settings on record: SU-DIPG-XXV viability.
Assay [15] in a line: viability loss with induced miR-34 in A549 – imaging, A549 dox-inducible miR-34, nuclei and caspase counts, primary screen (AID 1347080;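 active = compounds whose cell count with miR-34 switched on is under 0.7 times the count with it off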). As to conditions: A549 miR-34 inducible, Hoechst nuclei count, 48 h.
The nature of assay [16]: compounds altering HSF1 focus formation in cells – imaging, Selleck Cancer Library (AID 1347162; in the data active = plate-normalised HSF1 focus index below about 0.46). As to conditions: human cells, HSF1 nuclear foci imaging, at 10 µM; SSMD: measured here: HSF1 foci SSMD mean; cell count: measured here: cell number; plate-normalised HSF1 focus index: stronger effect = lower value.
Assay [17] is described as follows: blockers of cellular phospholipid synthesis – cell-based, LOPAC library, screen 4, primary screen (AID 1347384). The settings on record: animal cells, phospholipid biosynthesis inhibition screen; at 10 µM.
Assay [18] in a line: galactose survival enhancers in mitochondrial complex I cybrids – cell-based, galactose medium, ATP luminescence, primary screen (AID 1645843;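 active = z-score of at least 1.8 in each of two replicates, scored against plate mean and spread of sample wells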;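 also: positive z means more ATP and so rescue of galactose-driven cybrid death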). As to conditions: complex I mutant cybrid cells, 72 h, stronger effect = higher value.
Where [19] appears, read: stronger effect = lower value, cell number ratio, induced over uninduced.
[20] abbreviates: measured here: relative caspase fold change +Dox/-Dox.
[21] abbreviates: measured here: total cells with miR-34 induction, stronger effect = lower value.
The mark [22] stands for this setting: measured here: total cells without miR-34 induction.

Records with an inconclusive call do not appear. For some of these results: Entries with a potency or affinity are not part of this list. Active and inactive are the calls of the source. Unless noted, no rule for the calls is given here.

Broadly, the inhibition is the drop in the measured response relative to a control, in per cent. Usually AC50 stands for the concentration at which the activity in the assay is half-maximal. One may read the IC50 as the concentration at which inhibition is half-maximal.

Chain of Protein kinase 7 (PK7), Plasmodium falciparum 3D7 (PF3D7_0213400) (Q7YTF7 1-343): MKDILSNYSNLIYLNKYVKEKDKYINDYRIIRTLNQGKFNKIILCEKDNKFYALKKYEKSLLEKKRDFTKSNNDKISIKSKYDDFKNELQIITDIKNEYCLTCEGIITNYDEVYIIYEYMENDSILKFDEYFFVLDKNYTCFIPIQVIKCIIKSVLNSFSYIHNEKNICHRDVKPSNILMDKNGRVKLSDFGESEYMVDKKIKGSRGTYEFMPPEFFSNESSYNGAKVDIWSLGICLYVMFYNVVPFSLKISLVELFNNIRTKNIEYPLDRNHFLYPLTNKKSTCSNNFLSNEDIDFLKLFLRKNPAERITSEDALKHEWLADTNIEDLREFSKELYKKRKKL
Chain of Calcium-dependent protein kinase 4 (Plasmodium falciparum (isolate 3D7)) (Q8IBS5 whole entry, looked up): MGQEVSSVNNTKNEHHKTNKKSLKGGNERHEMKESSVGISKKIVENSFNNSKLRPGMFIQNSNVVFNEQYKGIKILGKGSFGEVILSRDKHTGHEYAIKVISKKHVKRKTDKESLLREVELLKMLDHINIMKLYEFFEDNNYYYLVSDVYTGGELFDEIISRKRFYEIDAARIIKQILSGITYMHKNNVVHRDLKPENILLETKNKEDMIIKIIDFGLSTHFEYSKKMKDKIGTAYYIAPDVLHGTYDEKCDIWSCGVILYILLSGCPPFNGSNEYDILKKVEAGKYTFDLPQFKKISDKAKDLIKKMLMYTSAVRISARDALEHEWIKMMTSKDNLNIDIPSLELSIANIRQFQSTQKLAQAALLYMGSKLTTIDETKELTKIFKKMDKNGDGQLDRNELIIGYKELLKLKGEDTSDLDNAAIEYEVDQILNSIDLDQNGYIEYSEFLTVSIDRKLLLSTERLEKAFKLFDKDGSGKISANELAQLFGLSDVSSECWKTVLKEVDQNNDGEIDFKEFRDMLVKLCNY
Chain of Plasmodium falciparum protein kinase 6 (PK6, PF3D7_1337100) (Q8IDW1 1-305): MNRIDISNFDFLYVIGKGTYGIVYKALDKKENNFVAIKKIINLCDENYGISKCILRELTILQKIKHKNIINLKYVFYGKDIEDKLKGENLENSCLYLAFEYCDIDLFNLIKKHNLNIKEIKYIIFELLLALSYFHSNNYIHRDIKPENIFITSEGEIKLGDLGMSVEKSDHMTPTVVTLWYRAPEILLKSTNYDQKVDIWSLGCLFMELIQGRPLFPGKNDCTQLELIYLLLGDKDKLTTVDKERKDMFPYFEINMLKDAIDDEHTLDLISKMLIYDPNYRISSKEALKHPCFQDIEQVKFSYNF
Chain of L-lactate dehydrogenase (Plasmodium falciparum (isolate CDC / Honduras)) (Q27743 whole entry, looked up): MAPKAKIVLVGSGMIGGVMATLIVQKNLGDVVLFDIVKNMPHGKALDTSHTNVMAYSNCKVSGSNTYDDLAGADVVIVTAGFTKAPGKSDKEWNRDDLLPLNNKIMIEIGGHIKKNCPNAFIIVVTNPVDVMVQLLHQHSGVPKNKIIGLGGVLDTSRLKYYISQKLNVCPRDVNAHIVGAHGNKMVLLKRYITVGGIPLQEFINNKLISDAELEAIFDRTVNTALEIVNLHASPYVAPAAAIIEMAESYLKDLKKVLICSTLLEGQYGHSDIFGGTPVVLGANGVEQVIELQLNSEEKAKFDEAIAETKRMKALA

For `CCn1c(-c2nonc2N)nc2c(-c3ccccc3)ncc(OCCCCNCCc3ncc[nH]3)c21`, the figures for the growth inhibition in assay [1] and in assay [4] were 42% (inactive) and 92% (active), respectively. Besides, the results for the inhibition in assay [2] and in [3] were 34% (inactive) and -1% (inactive), respectively. Further, the outcome in assay [5] and in [6] was inactive.

Take `CCn1c(-c2nonc2N)nc2c(-c3cccc(NC(=O)Nc4cccc(C#N)c4)c3)ncc(OCCCN)c21`: the results for the growth inhibition in [1] and in assay [4] were 80% (active) and 92% (active), respectively. In addition, the values for the inhibition in [2] and in assay [3] were 37% (inactive) and 0% (inactive), respectively. The result in assay [5] and in assay [6] was inactive.

For `NCCNS(=O)(=O)c1ccc(-c2ccnc3[nH]c(-c4ccncc4)cc23)cc1`, the growth inhibition is 95% (active) in [1] and 96% (active) in assay [4]. Moreover, the inhibition was -10% (inactive) in assay [2] and 3% (inactive) in assay [3]. Moreover, the result in [6] and in assay [7] was inactive.

With `Cn1cc(-c2ccnc3[nH]c(-c4cccc(CNC5CCC(O)CC5)c4)cc23)cn1` (configuration not stated), the growth inhibition is 82% (active) in [1] and 95% (active) in assay [4]. In addition, the inhibition was 48% (inactive) in [2] and 2% (inactive) in assay [3]. Moreover, the result in assay [6] and in [7] was inactive.

Turning to `CCn1c(-c2nonc2N)nc2c(-c3cccc(NC(=O)Nc4cccc(C(F)(F)F)c4)c3)ncc(OCCCN)c21`, the growth inhibition was 70% (active) in assay [1] and 95% (active) in assay [4]. Also, the inhibition is 21% (inactive) in assay [2] and 2% (inactive) in assay [3]. For the same compound, the outcome in assay [5] and in [6] was inactive.

For the compound `COc1ccc(Nc2ncc(Cl)c(Nc3cccnc3C(N)=O)n2)cc1N1CCN(C)CC1`, the growth inhibition is 97% (active) in assay [1] and 95% (active) in [4]. Moreover, the inhibition in assay [2] was 77% (active); in [3], 6% (inactive). For the same compound, the outcome in assay [6] and in assay [7] was inactive.

Consider `NCC(NC(=O)c1ccc(-c2c[nH]c3ncccc23)s1)c1ccccc1` (configuration not stated), for which the growth inhibition in assay [1] was 87% (active); in [4], 95% (active). Moreover, the inhibition is 52% (active) in assay [2] and 0% (inactive) in assay [3]. The outcome in assay [5] and in assay [6] was inactive.

With `COCCOc1ccc(Nc2nccc(-c3c(-c4cccc(NC(=O)c5c(F)cccc5F)c4)nn4ccccc34)n2)cc1Cl`, the growth inhibition in assay [1] is 97% (active); in [4] it was 99% (active). Also, the inhibition in assay [2] was 53% (active); in assay [3], 4% (inactive). The outcome in assay [5] and in assay [6] was inactive.

Regarding `O=S1(=O)NCc2ccc(Nc3nccc(Nc4ccc5c(cnn5Cc5ccccc5)c4)n3)cc21`, the growth inhibition in [1] is 33% (inactive); in assay [4], 94% (active). In addition, the inhibition in [2] was -8% (inactive); in assay [3], -1% (inactive). For the same compound, the outcome in assay [6] and in assay [7] was inactive.

`O=c1[nH]ccc2nc(N[C@@H]3CCCNC3)nc(Nc3ccc(S(=O)(=O)N4CCOCC4)cc3)c12`: the growth inhibition in assay [1] was 99% (active); in assay [4] it was 96% (active). For the same compound, the figures for the inhibition in [2] and in [3] were 13% (inactive) and 0% (inactive), respectively. The result in [6] and in assay [7] was inactive.

`Cc1cccc(Nc2nc(N[C@@H]3CCCNC3)nc3cc[nH]c(=O)c23)c1`: the values for the growth inhibition in assay [1] and in [4] were 98% (active) and 99% (active), respectively. Also, the inhibition in [2] was 55% (active); in assay [3] it was 1% (inactive). In addition, the outcome in assay [5] and in assay [6] was inactive.

Regarding `CNC(=O)c1ccccc1Nc1nc(Nc2cccc(CS(C)(=O)=O)c2)ncc1C`, the growth inhibition is 95% (active) in assay [1] and 97% (active) in [4]. The inhibition in assay [2] is 74% (active); in [3], -4% (inactive). The outcome in [6] and in assay [7] was inactive.

As to `Cc1ccc(Nc2ccnc(Nc3ccc4c(c3)CS(=O)(=O)C4)n2)cc1O`, the growth inhibition was 76% (active) in [1] and 102% (active) in assay [4]. Moreover, the inhibition in assay [2] is 82% (active); in assay [3] it was 5% (inactive). Further, the outcome in assay [6] and in assay [7] was inactive.

Take `CCN(CC)CCOc1ccc(Nc2ncc3cc(-c4c(Cl)cccc4Cl)c(=O)n(C)c3n2)cc1`: the values for the growth inhibition in assay [1] and in assay [4] were 91% (active) and 90% (active), respectively. Moreover, the inhibition in [2] was 72% (active); in assay [3], 1% (inactive). Also, the result in assay [6], in [7] and in assay [17] was inactive. The AC50 is 417 nM (active) in assay [8]; 2960 nM (active) in assay [9]; 4180 nM (active) in [10]; 1860 nM (active) in assay [11]; 20900 nM (active) in assay [12]; 4680 nM (active) in [13]. In assay [14], the concentration for half-maximal inhibition (IC50) is 2950 nM (active). The fold change in [15] (setting [19]) is 1.1 (inactive); in [15] (setting [20]), 0.543. For the same compound, the cell count in assay [15] (setting [21]) was 761; in [15] (setting [22]) it was 694; in [16] it was 5360. In [16], the SSMD is -11.2. For the same compound, in [16], the plate-normalised HSF1 focus index is 0.335 (inactive). The z-score in [18] was -1.38 (inactive).

For the compound `Cn1c(=O)c(-c2c(Cl)cccc2Cl)cc2cnc(Nc3ccc(N4CCOCC4)cc3)nc21`, the growth inhibition in assay [1] was 97% (active); in assay [4] it was 98% (active). The inhibition in [2] is 64% (active); in assay [3] it was 4% (inactive). The result in assay [6], in assay [7] and in assay [17] was inactive. In addition, the fold change in assay [15] (setting [19]) was 1.06 (inactive); in assay [15] (setting [20]), 1.37. For the same compound, the cell count was 814 in assay [15] (setting [21]) and 768 in assay [15] (setting [22]). In assay [18], the z-score is -1.38 (inactive).

Regarding `CN1CCN(c2ccc(Nc3nccc(-c4cnn5ncccc45)n3)cc2Cl)CC1`, the figures for the growth inhibition in assay [1] and in assay [4] were 92% (active) and 95% (active), respectively. The inhibition in assay [2] is 65% (active); in [3] it was 0% (inactive). In addition, the outcome in assay [6] and in assay [7] was inactive.

Regarding `O=C(Nc1cccc(-c2nn3ccccc3c2-c2ccnc(Nc3cccc(-c4cnco4)c3)n2)c1)C1CCCCC1`, the growth inhibition in assay [1] is 99% (active); in assay [4], 95% (active). In addition, the inhibition in [2] is 71% (active); in [3], -4% (inactive). Also, the outcome in [5] and in assay [6] was inactive.

With `NS(=O)(=O)c1ccc(Nc2nccc(-c3c(-c4cccc(NC(=O)c5c(F)cccc5F)c4)nn4ccccc34)n2)cc1`, the growth inhibition is 89% (active) in assay [1] and 93% (active) in assay [4]. Further, the inhibition in assay [2] was 83% (active); in assay [3], -7% (inactive). The result in assay [6] and in assay [7] was inactive.

For the compound `CCn1c(-c2nonc2N)nc2c(-c3cccc(NC(=O)Nc4ccc5c(c4)CCC5)c3)ncc(OCCCN)c21`, the figures for the growth inhibition in [1] and in assay [4] were 94% (active) and 99% (active), respectively. In addition, the figures for the inhibition in assay [2] and in assay [3] were 26% (inactive) and -2% (inactive), respectively. The outcome in [5] and in assay [6] was inactive.

On to `COc1ccc(Nc2ncc(C#N)c(Nc3ccccc3C(N)=O)n2)cc1N1CCN(C)CC1`, for which the growth inhibition in assay [1] is 97% (active); in assay [4], 93% (active). The inhibition in assay [2] was 56% (active); in [3], -1% (inactive). For the same compound, the outcome in [6] and in [7] was inactive.

(Values after PubChem BioAssay.)
